Assay outcomes deposited in PubChem BioAssay by National Center for Advancing Translational Sciences (NCATS).
This is a sample that favours compounds with a hit; in the whole collection about 19% have one here.
uPA generation: cell surface uPA generation inhibition | cell surface uPA generation assay, qHTS | Potency, µM (doses to about 38.3 µM), for the others: at the highest dose activity change, negative = inhibition, hits mostly inhibitors | actives 0.31% (n = 330,000); active means well fitted inhibition curve with a large enough effect; inconclusive means small, poorly fitted or top-dose-only effect; inactive means no such curve, though single readings can be large or run the other way; tested in mouse RAW 264.7 cells; further: potency means the concentration at half of the fitted maximal effect; nearly all actives have a fitted effect of over 55% in size
TDP1 cell noCPT: qHTS for Inhibitors of human tyrosyl-DNA phosphodiesterase 1 (TDP1): qHTS in cells in absence of CPT; Potency, µM (top dose mostly 46.2 µM), for the others: at the highest dose activity change, negative = growth inhibition, hits mostly inhibitors; DT40 Tdp1-/- hTDP1 cells, no CPT, ATP luminescence, 48 h; actives 15% (n = 420,000); AID 686978, 2013; further: potency means the concentration at half of the fitted maximal effect; nearly all actives have a fitted effect of over 55% in size
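Camptothecin absent (DMSO only). Human TDP1-complemented DT40 knockout cells, 400 cells/well, 37 °C for minimum 48 hr; ATP measured via CellTiter-Glo, 30 min dark incubation, luminescence.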
HT1080NT lethal: kills 2HG-producing HT-1080-NT fibrosarcoma cells | HT-1080-NT fibrosarcoma viability, CellTiter-Glo ATP luminescence, 48 h | actives 1.6% (n = 360,000) | Potency, µM (top dose mostly 46.1 µM), for inactives: at the top dose activity, negative = less viability, most hits filed as cytotoxic;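 further: NT is the 2HG producing partner of a matched IDH1 knockdown line; potency means the concentration at half of the fitted maximal effect; 0% = DMSO-treated cells and -100% = media-only wells without cells; nearly all actives have a fitted effect of over 55% in size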
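Luminescent CellTiter-Glo readout after 48 hours of compound exposure at 37 degrees C defined viability of HT-1080-NT cells. Activity was normalized to DMSO wells and cell-free media wells; concentration-response curves were fitted and assigned curve classes.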
DT40 TDP1 CPT: growth inhibition of DT40 Tdp1-/-;hTDP1 cells with camptothecin (screen for TDP1 inhibitors) | chicken DT40 Tdp1-/-;hTDP1 cells + 20 nM CPT, ATP luminescence, 48 h | Potency, µM (highest dose often 46.2 µM), for the others: top-dose activity change, negative = growth inhibition, hits mostly inhibitors | actives 12% (n = 420,000); further: potency means the concentration at half of the fitted maximal effect; nearly all actives have a fitted effect of over 55% in size
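Chicken DT40 Tdp1-/- cells stably complemented with human TDP1 were seeded at 400 cells/well in medium containing 20 nM camptothecin, exposed to pin-transferred compounds, and grown at 37 °C for at least 48 hr. Viability was read as ATP luminescence.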
HT1080 IDH1KD tx: kills HT-1080 cells with IDH1 knockdown; HT-1080 IDH1 knockdown viability, ATP luminescence, 48 h; Potency, µM (series often up to 46.1 µM), without a hit: top-dose activity, negative = toxicity, usual class: cytotoxic; actives 2% (n = 360,000); AID 686971;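 further: potency means the concentration at half of the fitted maximal effect; 0% = DMSO wells and -100% = cell-free medium wells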
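% activity derives from luminescence (CellTiter-Glo), normalised to DMSO and no-cell wells. HT-1080-IDH1KD cells, 750/well, had 48 h compound exposure at 37 °C.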
IL1B secr inh: inflammasome signaling inhibition, IL-1 beta readout; THP-1 LPS/ATP IL-1B secretion, AlphaLISA, 16 h; stronger effect = lower value; activity change, % at 57.5 µM; actives 4.7% (n = 360,000); in the data active means activity change below about -50%; inconclusive means mostly about -30% to -49%
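Secreted IL-1B measured by AlphaLISA bead assay after 16 h compound exposure of THP-1 cells; compounds (final up to 57.5 uM) added 1 h before LPS (250 ng/mL) and ATP (1.25 mM) stimulation; lower signal means less secretion.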
An asterisk follows results filed as active; [ ] = remark or other dose. Unless noted, the call rests on the fitted dose curve; in most records, active means well fitted curve in the direction sought with a large enough effect; inconclusive means small, poorly fitted or top-dose-only effect, or another doubt; inactive means no such curve, though single readings can be large; an effect the other way counts as inactive or inconclusive. Unless noted, on the % scale 0 is the no-effect control and ±100 the full control effect.

How did COc1ccc(N2CCN(C(=O)Cn3cnc4nc5c(cc4c3=O)CCCC5)CC2)cc1 do in these assays?
TDP1 cell noCPT: -25%; DT40 TDP1 CPT: -5%

How did CN(CC(=O)Nc1ccc(N2CCOCC2)cc1)CC(=O)Nc1ccc(Cl)cc1[N+](=O)[O-] do in these assays?
uPA generation: -5%; TDP1 cell noCPT: 26µM*; HT1080NT lethal: -7%; DT40 TDP1 CPT: inconclusive; HT1080 IDH1KD tx: -8%; IL1B secr inh: 12

How did Cc1onc(-c2ccccc2Cl)c1C(=O)N/N=C(\N)COc1ccc(Cl)cc1 do in these assays?
uPA generation: -10%; TDP1 cell noCPT: 13µM*; HT1080NT lethal: -5%; DT40 TDP1 CPT: 23µM*; HT1080 IDH1KD tx: inconclusive; IL1B secr inh: -13

What do the screens show for `COc1cccc(C(NC(=O)C2CCN(CCCOc3ccccc3)CC2)c2ccccn2)c1` (stereo not drawn)?
TDP1 cell noCPT: -19%; HT1080NT lethal: -5%; DT40 TDP1 CPT: inconclusive; HT1080 IDH1KD tx: 0%; IL1B secr inh: -17

How did CC(C)CCn1c(Sc2nc3ccccc3s2)nc2c1c(=O)[nH]c(=O)n2C do in these assays?
uPA generation: -4%; TDP1 cell noCPT: 16µM*; HT1080NT lethal: -20%; DT40 TDP1 CPT: inconclusive; HT1080 IDH1KD tx: -11%; IL1B secr inh: -16

What do the screens show for `CCOC(=O)N1CCN(C2CCCN(C(=O)c3cccc(N(C)C)c3)C2)CC1` (stereo not drawn)?
uPA generation: 0%; TDP1 cell noCPT: inconclusive; HT1080NT lethal: 4%; DT40 TDP1 CPT: -24%; HT1080 IDH1KD tx: 3%; IL1B secr inh: 32

What do the screens show for `COC(=O)C1=C(C(=O)OC)[C@@H]2N(Cc3ccccc3)c3ccccc3[C@@]23C[C@@H](C(=O)OC)N(C(C)=O)C3=N1`?
uPA generation: -2%; TDP1 cell noCPT: inconclusive; HT1080NT lethal: 3%; DT40 TDP1 CPT: inconclusive; HT1080 IDH1KD tx: 7%; IL1B secr inh: 26

Results for CCN(CC)c1ccc2c(c1)OC(N)=C(C#N)C2c1cccnc1 (stereo not drawn) ?
uPA generation: -14%; TDP1 cell noCPT: 0.037µM*; HT1080NT lethal: inconclusive; DT40 TDP1 CPT: 0.021µM*; HT1080 IDH1KD tx: 0.23µM*; IL1B secr inh: -101*

What do the screens show for `Cc1ccc(C)c(C(O)c2ncc(-c3ccc(F)cc3)[nH]2)c1` (stereo not drawn)?
TDP1 cell noCPT: 15µM*; HT1080NT lethal: 2%; DT40 TDP1 CPT: 16µM*; HT1080 IDH1KD tx: -3%; IL1B secr inh: -19

Results for CC(C)OCCCNC(=O)C(=O)Nc1c2c(nn1-c1ccccc1)CS(=O)(=O)C2 ?
TDP1 cell noCPT: -16%; DT40 TDP1 CPT: -5%

How did CC(=O)C(C(C)=O)C(NC(=O)c1cccnc1)(C(F)(F)F)C(F)(F)F do in these assays?
uPA generation: -2%; TDP1 cell noCPT: 12µM*; HT1080NT lethal: -4%; DT40 TDP1 CPT: 7.3µM*; HT1080 IDH1KD tx: -1%; IL1B secr inh: 17

Results for COc1ccc(NC(=O)c2cc(-c3ccccn3)nc3ccccc23)cc1S(=O)(=O)N(C)C ?
uPA generation: 0%; TDP1 cell noCPT: 9.2µM*; HT1080NT lethal: -17%; DT40 TDP1 CPT: inconclusive; HT1080 IDH1KD tx: -13%; IL1B secr inh: 8

How did Cc1ccc(CSc2ncc(Cl)c(C(=O)Nc3nnc(C)s3)n2)cc1 do in these assays?
TDP1 cell noCPT: -20%; DT40 TDP1 CPT: -6%

What do the screens show for `COC(=O)N1[C@H](C)C=C[C@]1(Cc1ccccc1)C(=O)OC`?
uPA generation: -10%; TDP1 cell noCPT: -5%; HT1080NT lethal: 8%; DT40 TDP1 CPT: -13%; HT1080 IDH1KD tx: 5%; IL1B secr inh: -3

How did Cc1ccc2oc(=O)c(/C=C(\O)C(C)(C)C)nc2c1 do in these assays?
uPA generation: -19%; TDP1 cell noCPT: -6%; HT1080NT lethal: -23%; DT40 TDP1 CPT: -13%; HT1080 IDH1KD tx: -25%; IL1B secr inh: 33

Results for Cc1cc(C(=O)CSc2nnc(-c3cccnc3)n2-c2ccccc2F)c(C)n1CC1CCCO1 (stereo not drawn) ?
uPA generation: 3%; TDP1 cell noCPT: 23µM*; HT1080NT lethal: 1%; DT40 TDP1 CPT: -24%; HT1080 IDH1KD tx: 3%; IL1B secr inh: -7

Results for COCCN1C[C@@H](CO)O[C@@H](n2cnc3c(N4CCN(CCO)CC4)ncnc32)C1 ?
TDP1 cell noCPT: -15%; HT1080NT lethal: inconclusive; DT40 TDP1 CPT: -14%; HT1080 IDH1KD tx: 3%; IL1B secr inh: 10

What do the screens show for `CCN1CCCC1CNC(=O)c1cnn(-c2nccc(-c3cc4ccccc4o3)n2)c1C` (stereo not drawn)?
TDP1 cell noCPT: inconclusive; DT40 TDP1 CPT: -8%[9.04 µM]

What do the screens show for `CCC(=NCCc1c(C)[nH]c2ccc(OC(F)(F)F)cc12)C1=C(O)CC(c2ccccc2)CC1=O` (stereo not drawn)?
uPA generation: -5%; TDP1 cell noCPT: 5.8µM*; HT1080NT lethal: 4.1µM*; DT40 TDP1 CPT: 4.6µM*; HT1080 IDH1KD tx: 5.8µM*; IL1B secr inh: 4

Results for COc1ccc2c(c1)C=C(CN1CCN(C3CCCC3)C(CCO)C1)CO2 (stereo not drawn) ?
uPA generation: -2%; TDP1 cell noCPT: -13%; HT1080NT lethal: -23%; DT40 TDP1 CPT: -8%; HT1080 IDH1KD tx: -9%; IL1B secr inh: -11

Results for O=c1c(Cl)cc(Cl)nn1-c1ccccc1 ?
uPA generation: -7%; TDP1 cell noCPT: 1.5µM*; HT1080NT lethal: inconclusive; DT40 TDP1 CPT: 2.1µM*; HT1080 IDH1KD tx: inconclusive; IL1B secr inh: -100*

What do the screens show for `O=C(NCC1CCCO1)c1cc(-c2ccccc2)on1` (stereo not drawn)?
uPA generation: inconclusive; TDP1 cell noCPT: inconclusive; HT1080NT lethal: -18%; DT40 TDP1 CPT: inconclusive; HT1080 IDH1KD tx: inconclusive; IL1B secr inh: -80*

What do the screens show for `Cc1cccc(CSc2nc3ccncc3n2CC(=O)Nc2cc(C)cc(C)c2)c1`?
uPA generation: -8%; TDP1 cell noCPT: inconclusive; HT1080NT lethal: -22%; DT40 TDP1 CPT: inconclusive; HT1080 IDH1KD tx: -29%; IL1B secr inh: 0

How did CCCc1nnc(SCc2ccc(OC)cc2)n1N do in these assays?
uPA generation: 4%; TDP1 cell noCPT: 18µM*; HT1080NT lethal: 24%; DT40 TDP1 CPT: 26µM*; HT1080 IDH1KD tx: 21%; IL1B secr inh: -7

Results for CCOc1cccc(-c2cc(C(=O)N/N=C/c3ccc(OC)c(CN4CCOCC4)c3)c3ccccc3n2)c1 ?
uPA generation: -4%; TDP1 cell noCPT: 16µM*; HT1080NT lethal: inconclusive; DT40 TDP1 CPT: 18µM*; HT1080 IDH1KD tx: inconclusive; IL1B secr inh: -24

What do the screens show for `COc1ccccc1Nc1ccc(NC(=O)c2cccc([N+](=O)[O-])c2C)cc1`?
uPA generation: 8%; TDP1 cell noCPT: 18µM*; HT1080NT lethal: -24%; DT40 TDP1 CPT: inconclusive; HT1080 IDH1KD tx: -16%; IL1B secr inh: -27

How did Cc1cc(SCC(=O)N/N=C/c2ccc(O)c(O)c2)c(C)cc1Br do in these assays?
uPA generation: -5%; TDP1 cell noCPT: 16µM*; HT1080NT lethal: -28%; DT40 TDP1 CPT: 21µM*; HT1080 IDH1KD tx: inconclusive; IL1B secr inh: 51

How did O=C1O[C@@H](c2ccccc2)C[C@@H](O)C(=O)CCc2ccccc21 do in these assays?
TDP1 cell noCPT: inconclusive; HT1080NT lethal: 13%; DT40 TDP1 CPT: -14%; HT1080 IDH1KD tx: 1%; IL1B secr inh: 2

How did CC1COC(Cn2c3ccccc3c3ccccc32)O1 (stereo not drawn) do in these assays?
uPA generation: -1%; TDP1 cell noCPT: 18µM*; HT1080NT lethal: inconclusive; DT40 TDP1 CPT: inconclusive; HT1080 IDH1KD tx: inconclusive; IL1B secr inh: 3
